Assay results: the supplement of paper PMC10849652
About 7,900 targets were measured; listed, in parts, are those with a hit and a random draw of the rest. About 0.6% of all pairs of compound and target were hits.

Experiments:
Test in all cases: log2 fold change, soluble protein after heating vs DMSO (PISA); higher = thermal stabilisation; K562 cells, 10 uM, 30 min; active = over 0.2 and 3.5 SD of the protein, either way, in both replicates (recomputed)
[1] = compound: Cc1ccc(NC(=O)c2ccc(CN3CC[C@H](N(C)C)C3)c(C(F)(F)F)c2)cc1Nc1nccc(-c2cncnc2)n1 [bafetinib]
Summary of the method: (§1)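 Soluble protein was defined as the supernatant after 21,000xg for 90 min. It came from K562 cells at 2×10^6 cells/mL given 10 μM compound for 30 min, heated in aliquots for 3 min across 48°C-58°C, pooled, and extracted in PBS with 0.5% NP-40 at 4°C, and was quantified by TMTpro 16plex LC-MS/MS with equalised channel sums. Thermal stability against control samples, from duplicates, is reported as log2 fold change.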

[2] = compound: Cc1cccc(CC(=O)N2CCc3c2ccc(-c2cn(C)c4ncnc(N)c24)c3F)n1
Summary of the method: as §1

[3] = compound: Cc1cn(-c2cc(NC(=O)c3ccc(C)c(Nc4nccc(-c5cccnc5)n4)c3)cc(C(F)(F)F)c2)cn1 [nilotinib]
Summary of the method: as §1

[4] = compound: Cc1nc(Nc2n[nH]c3c2CN(C(=O)N[C@H](CN(C)C)c2ccccc2)C3(C)C)c2sccc2n1
Summary of the method: as §1

[5] = compound: Cc1nc(Nc2ncc(C(=O)Nc3c(C)cccc3Cl)s2)cc(N2CCN(CCO)CC2)n1 [dasatinib]
Summary of the method: as §1

[6] = compound: Cc1ncc(-c2ccnc(Nc3ccc(S(C)(=O)=O)cc3)n2)n1C(C)C
Summary of the method: as §1

[7] = compound: Cn1cc(-c2ccc3c(c2)CCN3C(=O)Cc2cccc(C(F)(F)F)c2)c2c(N)ncnc21
Summary of the method: as §1

[8] = compound: Cn1cc(-c2ccc3nnc(C(F)(F)c4ccc5ncccc5c4)n3n2)cn1
Summary of the method: as §1

[9] = compound: Cn1cncc1[C@@](N)(c1ccc(Cl)cc1)c1ccc2c(c1)c(-c1cccc(Cl)c1)cc(=O)n2C [tipifarnib]
Summary of the method: as §1

[10] = compound: FC(F)(F)c1ccc(/C=C/c2nc(COc3ccc(CCCCn4ccnn4)cc3)co2)cc1 [mubritinib]
Summary of the method: as §1

[11] = compound: NC(=O)Nc1cc(-c2cccc(F)c2)sc1C(=O)N[C@H]1CCCNC1
Summary of the method: as §1

[12] = compound: NC(=O)c1cnc(N[C@@H]2CCCC[C@@H]2N)nc1Nc1cccc(-n2nccn2)c1
Summary of the method: as §1

[13] = compound: NC1(c2ccc(-c3nc4ccn5c(=O)[nH]nc5c4cc3-c3ccccc3)cc2)CCC1
Summary of the method: as §1

[14] = compound: NCC(=O)Nc1ccc(-n2nc(C(F)(F)F)cc2-c2ccc3c(ccc4ccccc43)c2)cc1
Summary of the method: as §1

[15] = compound: Nc1ccccc1NC(=O)c1ccc(CNC(=O)OCc2cccnc2)cc1 [entinostat]
Summary of the method: as §1

[16] = compound: O=C(CCCCCCC(=O)Nc1ccccc1)NO [vorinostat]
Summary of the method: as §1

[17] = compound: O=C(CCCCCCNC(=O)c1cnc(N(c2ccccc2)c2ccccc2Cl)nc1)NO [citarinostat]
Summary of the method: as §1

[18] = compound: O=C(O)c1ccc2c(c1)nc(Nc1cccc(Cl)c1)c1ccncc12 [silmitasertib]
Summary of the method: as §1

[19] = compound: O=C1NC(=O)C(c2cnc3ccccn23)=C1c1cn2c3c(cc(F)cc13)CN(C(=O)N1CCCCC1)CC2
Summary of the method: as §1

[20] = compound: c1cc(OCCN2CCCCC2)cc(-c2n[nH]c3ccc(-c4nnc[nH]4)cc23)c1
Summary of the method: as §1

Measured: log2 fold change

ARL6IP6 (UniProt Q8N6S5)
Chain of UniProt Q8N6S5 (Q8N6S5 whole entry, looked up): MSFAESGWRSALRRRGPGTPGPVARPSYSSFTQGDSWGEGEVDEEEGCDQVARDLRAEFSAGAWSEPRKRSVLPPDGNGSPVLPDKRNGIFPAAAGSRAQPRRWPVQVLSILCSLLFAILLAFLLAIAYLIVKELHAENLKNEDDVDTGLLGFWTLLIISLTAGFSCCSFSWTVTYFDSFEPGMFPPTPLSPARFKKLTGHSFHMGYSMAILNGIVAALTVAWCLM
inactive: [1] -0.096 | [2] 0.024 | [3] -0.027 | [4] 0.019 | [5] 0.098 | [6] 0.036 | [7] 0.012 | [8] -0.186 | [9] -0.054 | [10] 0.04 | [11] -0.085 | [12] -0.125 | [13] -0.073 | [14] -0.015 | [15] -0.021 | [16] -0.007 | [17] -0.058 | [18] -0.014 | [19] 0.011 | [20] -0.059

ATP7B (UniProt P35670)
Chain of UniProt P35670 (P35670 whole entry, looked up): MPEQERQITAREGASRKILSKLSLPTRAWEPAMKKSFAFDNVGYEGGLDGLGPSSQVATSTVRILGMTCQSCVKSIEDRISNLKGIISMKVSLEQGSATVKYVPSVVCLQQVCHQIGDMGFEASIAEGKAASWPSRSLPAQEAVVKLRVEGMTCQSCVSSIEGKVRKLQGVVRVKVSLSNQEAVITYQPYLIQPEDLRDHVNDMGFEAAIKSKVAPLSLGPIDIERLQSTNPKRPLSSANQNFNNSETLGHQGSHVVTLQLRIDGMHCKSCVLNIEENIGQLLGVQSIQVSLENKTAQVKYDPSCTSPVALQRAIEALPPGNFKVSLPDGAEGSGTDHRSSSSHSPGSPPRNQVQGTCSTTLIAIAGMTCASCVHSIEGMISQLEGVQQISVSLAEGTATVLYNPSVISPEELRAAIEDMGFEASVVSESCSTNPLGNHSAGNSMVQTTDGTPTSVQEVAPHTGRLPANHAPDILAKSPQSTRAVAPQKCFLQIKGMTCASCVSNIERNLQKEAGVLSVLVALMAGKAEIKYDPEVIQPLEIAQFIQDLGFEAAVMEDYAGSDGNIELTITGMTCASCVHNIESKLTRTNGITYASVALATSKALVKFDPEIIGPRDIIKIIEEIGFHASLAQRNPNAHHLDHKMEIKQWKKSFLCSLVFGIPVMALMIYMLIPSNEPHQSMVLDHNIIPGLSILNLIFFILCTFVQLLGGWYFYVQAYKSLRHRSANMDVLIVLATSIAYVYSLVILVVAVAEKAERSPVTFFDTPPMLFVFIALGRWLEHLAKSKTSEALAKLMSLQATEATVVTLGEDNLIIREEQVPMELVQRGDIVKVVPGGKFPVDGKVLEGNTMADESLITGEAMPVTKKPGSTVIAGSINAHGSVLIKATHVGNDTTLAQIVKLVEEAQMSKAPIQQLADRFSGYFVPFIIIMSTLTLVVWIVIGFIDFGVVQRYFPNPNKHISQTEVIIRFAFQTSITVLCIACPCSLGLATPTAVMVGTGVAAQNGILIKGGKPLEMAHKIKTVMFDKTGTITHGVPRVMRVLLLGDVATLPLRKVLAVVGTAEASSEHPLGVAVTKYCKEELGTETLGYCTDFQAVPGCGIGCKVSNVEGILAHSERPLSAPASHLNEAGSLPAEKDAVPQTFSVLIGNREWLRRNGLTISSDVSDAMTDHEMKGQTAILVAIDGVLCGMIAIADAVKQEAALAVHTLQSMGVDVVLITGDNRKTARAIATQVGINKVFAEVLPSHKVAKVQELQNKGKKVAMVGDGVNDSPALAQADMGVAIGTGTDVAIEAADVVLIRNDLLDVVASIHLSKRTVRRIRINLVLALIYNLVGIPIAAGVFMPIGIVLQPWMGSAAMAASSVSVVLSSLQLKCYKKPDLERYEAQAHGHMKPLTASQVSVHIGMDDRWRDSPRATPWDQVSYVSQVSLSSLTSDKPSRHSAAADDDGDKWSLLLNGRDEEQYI
inactive: [1] -0.009 | [2] -0.032 | [3] 0.006 | [4] -0.017 | [5] -0.153 | [6] 0.087 | [7] 0.015 | [8] 0.001 | [9] 0.019 | [10] -0.079 | [11] -0.051 | [12] -0.139 | [13] -0.111 | [14] -0.15 | [15] -0.003 | [16] 0.035 | [17] 0.005 | [18] 0.036 | [19] -0.036 | [20] -0.023

ACSL4 (UniProt O60488)
Chain of UniProt O60488 (O60488 whole entry, looked up): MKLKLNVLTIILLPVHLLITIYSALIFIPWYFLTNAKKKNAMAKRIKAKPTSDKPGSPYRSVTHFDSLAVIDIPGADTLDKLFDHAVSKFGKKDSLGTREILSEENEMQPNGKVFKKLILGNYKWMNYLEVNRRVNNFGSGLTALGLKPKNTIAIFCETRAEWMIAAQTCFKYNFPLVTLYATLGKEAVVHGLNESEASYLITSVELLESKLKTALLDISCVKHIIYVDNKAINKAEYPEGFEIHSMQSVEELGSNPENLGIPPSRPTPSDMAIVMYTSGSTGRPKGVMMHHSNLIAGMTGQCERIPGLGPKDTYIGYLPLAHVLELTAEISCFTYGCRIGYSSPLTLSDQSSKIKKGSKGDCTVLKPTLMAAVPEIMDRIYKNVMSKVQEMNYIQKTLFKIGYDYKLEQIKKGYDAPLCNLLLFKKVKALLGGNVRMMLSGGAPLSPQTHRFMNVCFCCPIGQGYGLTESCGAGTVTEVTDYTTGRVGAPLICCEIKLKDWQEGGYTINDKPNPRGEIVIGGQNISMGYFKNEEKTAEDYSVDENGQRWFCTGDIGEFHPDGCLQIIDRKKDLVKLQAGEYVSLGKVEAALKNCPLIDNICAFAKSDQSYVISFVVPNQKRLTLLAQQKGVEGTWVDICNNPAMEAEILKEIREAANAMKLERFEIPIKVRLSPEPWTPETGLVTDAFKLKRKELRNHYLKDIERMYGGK
inactive: [1] -0.021 | [2] -0.014 | [3] -0.027 | [4] -0.063 | [5] -0.222 | [6] 0.087 | [7] 0.05 | [8] 0.115 | [9] -0.134 | [10] -0.078 | [11] -0.087 | [12] -0.097 | [13] -0.057 | [14] -0.023 | [15] 0.081 | [16] 0.029 | [17] 0.044 | [18] 0.149 | [19] 0.003 | [20] 0.017

ARF4 (UniProt P18085)
Chain of UniProt P18085 (P18085 whole entry, looked up): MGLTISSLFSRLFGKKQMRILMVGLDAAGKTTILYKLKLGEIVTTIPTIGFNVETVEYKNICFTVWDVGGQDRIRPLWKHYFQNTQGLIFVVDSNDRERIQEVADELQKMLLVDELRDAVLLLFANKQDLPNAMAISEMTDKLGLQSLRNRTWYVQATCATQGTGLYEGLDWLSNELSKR
inactive: [1] 0.113 | [2] 0.01 | [3] -0.056 | [4] 0.015 | [5] -0.053 | [6] 0.088 | [7] 0.052 | [8] 0.038 | [9] -0.061 | [10] 0.02 | [11] -0.011 | [12] 0.025 | [13] -0.082 | [14] -0.06 | [15] -0.002 | [16] -0.024 | [17] 0.041 | [18] -0.017 | [19] -0.069 | [20] -0.004

ASNS (UniProt P08243)
Chain of UniProt P08243 (P08243 whole entry, looked up): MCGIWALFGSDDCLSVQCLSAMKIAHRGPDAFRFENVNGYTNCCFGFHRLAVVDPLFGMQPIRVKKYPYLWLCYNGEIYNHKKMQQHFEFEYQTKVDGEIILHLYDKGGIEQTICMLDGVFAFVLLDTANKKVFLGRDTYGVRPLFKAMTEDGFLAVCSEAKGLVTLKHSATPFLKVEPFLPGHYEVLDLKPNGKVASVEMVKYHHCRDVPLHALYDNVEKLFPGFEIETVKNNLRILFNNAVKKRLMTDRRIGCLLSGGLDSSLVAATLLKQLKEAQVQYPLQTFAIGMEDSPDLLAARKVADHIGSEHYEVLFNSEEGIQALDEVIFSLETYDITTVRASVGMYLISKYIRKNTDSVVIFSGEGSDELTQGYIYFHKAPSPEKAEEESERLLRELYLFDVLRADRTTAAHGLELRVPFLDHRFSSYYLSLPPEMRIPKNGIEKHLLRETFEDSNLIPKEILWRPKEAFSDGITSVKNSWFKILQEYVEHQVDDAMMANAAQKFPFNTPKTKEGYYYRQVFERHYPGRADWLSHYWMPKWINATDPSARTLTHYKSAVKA
inactive: [1] -0.055 | [2] 0.02 | [3] 0.002 | [4] 0.021 | [5] 0 | [6] -0.003 | [7] 0.034 | [8] 0.015 | [9] -0.033 | [10] 0.012 | [11] -0.033 | [12] -0.018 | [13] -0.019 | [14] 0.008 | [15] -0.007 | [16] 0.018 | [17] 0.013 | [18] -0.044 | [19] -0.021 | [20] -0.026

BAIAP2 (UniProt Q9UQB8)
Chain of UniProt Q9UQB8 (Q9UQB8 whole entry, looked up): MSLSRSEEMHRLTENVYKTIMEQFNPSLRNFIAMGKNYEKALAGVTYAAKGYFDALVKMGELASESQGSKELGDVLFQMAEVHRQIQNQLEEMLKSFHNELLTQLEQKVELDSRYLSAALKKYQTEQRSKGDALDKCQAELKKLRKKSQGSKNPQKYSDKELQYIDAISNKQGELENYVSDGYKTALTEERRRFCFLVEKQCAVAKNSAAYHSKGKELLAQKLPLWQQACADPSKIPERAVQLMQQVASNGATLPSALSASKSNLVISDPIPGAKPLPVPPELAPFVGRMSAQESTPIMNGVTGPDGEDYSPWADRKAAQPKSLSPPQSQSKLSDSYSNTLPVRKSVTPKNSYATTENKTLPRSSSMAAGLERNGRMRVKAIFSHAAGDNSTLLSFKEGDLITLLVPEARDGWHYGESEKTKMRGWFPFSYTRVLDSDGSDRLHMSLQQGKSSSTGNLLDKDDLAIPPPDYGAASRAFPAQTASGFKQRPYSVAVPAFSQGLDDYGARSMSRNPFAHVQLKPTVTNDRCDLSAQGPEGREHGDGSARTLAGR
active: [11] -0.229
inactive: [1] -0.009 | [2] 0.032 | [3] -0.061 | [4] -0.05 | [5] -0.066 | [6] -0.038 | [7] 0.03 | [8] -0.032 | [9] -0.035 | [10] 0.06 | [12] -0.083 | [13] -0.086 | [14] -0.014 | [15] 0.019 | [16] 0.082 | [17] 0.031 | [18] -0.016 | [19] 0.04 | [20] -0.034
